{"source": "ChEMBL document CHEMBL3988442", "about": "“University of Dundee, Small-Polar-MMV Screening Library” (2021)", "note": "Out of some 69,000 compounds screened, about 950 (1.4%) showed an effect of 50% or more. For the sample, strong results were picked, then their nearest neighbours and some compounds at random.", "data": [{"system": "Mycobacterium tuberculosis", "assay": "Cornell M. t heat shock assay; note: in the data most compounds retested in dose-response had high values", "format": "functional, organism-based", "parameters": "dose or concentration left out as unconfirmed", "units": {"Percent Effect": "%"}, "values": [{"smiles": "Cc1ccc(CN2CCC3(CCCN(Cc4ccc(F)c(F)c4)C3)C2)o1", "note": "(stereo unspecified)", "Percent Effect": 10.97}, {"smiles": "COc1cccc(CC2CCCN2Cc2nccn2C)c1", "note": "(stereo unspecified)", "Percent Effect": 0.2214}, {"smiles": "COc1ccc(C(CNS(=O)(=O)c2cn(C)nc2C)N2CCCC2)cc1.Cl", "note": "(stereo unspecified)", "Percent Effect": -8.275}, {"smiles": "O=C(NC1CCCCC1)c1nnc2ccc(N3CCOCC3)cc2n1", "Percent Effect": 8.79}, {"smiles": "N#CCCN(CCC#N)C(=O)c1ccc(OCC2CC2)cc1", "Percent Effect": 94.69}, {"smiles": "CNC(=O)CC1CCN(Cc2nc(-c3cccc(Cl)c3)oc2C)CC1", "Percent Effect": 52.75}, {"smiles": "COc1ccc(CN(C)C(=O)c2nnc(CN(C)C)o2)cc1", "Percent Effect": -15.5}, {"smiles": "FC(F)(F)c1ccc2nc([C@H]3CCN(C4CCC4)C3)[nH]c2c1", "Percent Effect": 17.31}, {"smiles": "O=C(NC1CCCCC1)N1CCc2onc(COc3cccnc3)c2C1.O=C(O)C(F)(F)F", "Percent Effect": 9.654}, {"smiles": "COCCn1cc2c(n1)C(CNCc1cccc(OC)c1)OCC2.O=C(O)C(F)(F)F", "note": "(stereo unspecified)", "Percent Effect": -15.92}, {"smiles": "Nc1cc(CCC2CN(Cc3ccc4cc[nH]c4c3)CCO2)ccn1", "note": "(stereo unspecified)", "Percent Effect": -29.21}, {"smiles": "COC[C@]1(O)CCN(Cc2c[nH]c(CC3CCCC3)n2)CC1(C)C", "Percent Effect": -12.53}, {"smiles": "Cc1cnn(CC2CCCN2CC(=O)Nc2cc(C(C)C)no2)c1", "note": "(stereo unspecified)", "Percent Effect": 98.13}, {"smiles": "CCOCCCn1c(NC(=O)c2cc(C)no2)nc2ccccc21", "Percent Effect": 4.963}, {"smiles": "CCc1ccsc1C(=O)N1CCN(CC(O)CC)CC1", "note": "(stereo unspecified)", "Percent Effect": 21.24}, {"smiles": "CC(Cn1cccn1)NCc1csc(-c2ccc3c(c2)OCO3)n1", "note": "(stereo unspecified)", "Percent Effect": 35.45}, {"smiles": "Cc1cnc(CN2CCN(c3ccc4nncn4n3)C(C)C2)cn1", "note": "(stereo unspecified)", "Percent Effect": -3.544}, {"smiles": "COCC1CN(c2ccncn2)Cc2cnn(CC3CCCC3)c21.O=C(O)C(F)(F)F.O=C(O)C(F)(F)F", "note": "(stereo unspecified)", "Percent Effect": 3.159}, {"smiles": "CS(=O)(=O)N1CCCC1c1cccc(Cc2ccccc2F)n1", "note": "(stereo unspecified)", "Percent Effect": -7.758}, {"smiles": "CNC(=O)C1Cn2ccnc2C2(CCN(Cc3cccs3)CC2)O1.O=C(O)C(F)(F)F.O=C(O)C(F)(F)F", "note": "(stereo unspecified)", "Percent Effect": -16.91}, {"smiles": "O=C1CN(C(=O)c2ccc(F)cc2)CC(O)CN1Cc1cccs1", "note": "(stereo unspecified)", "Percent Effect": 62.26}, {"smiles": "Cc1ccc(O)c(CN(CCCn2ccnc2)Cc2ccc(C)s2)c1.O=C(O)CC(O)(CC(=O)O)C(=O)O", "Percent Effect": 105.6}, {"smiles": "CC(C)NC(=O)c1csc(NC2CC2)n1", "Percent Effect": 28.59}, {"smiles": "CCc1nnc2n1CC(CNCc1nc(C)c(C)o1)CC2", "note": "(stereo unspecified)", "Percent Effect": -15.23}, {"smiles": "CNS(=O)(=O)CC(=O)N1CC2(CCCC2)c2c(F)cccc21", "Percent Effect": 13.66}, {"smiles": "COCC(=O)N1CCCC(C)(c2nncn2C)C1", "note": "(stereo unspecified)", "Percent Effect": 11.29}, {"smiles": "COCCN(C)C1COC2(CCN(Cc3cccc(F)c3)CC2)C1.O=C(O)C(F)(F)F.O=C(O)C(F)(F)F", "note": "(stereo unspecified)", "Percent Effect": -38.12}, {"smiles": "CCCNC(=O)c1cn(C(C)(C)C)c2ncccc12", "Percent Effect": 52.59}, {"smiles": "CCc1noc(CS(=O)(=O)Cc2ccccc2Cl)n1", "Percent Effect": 95.51}, {"smiles": "Cc1nnc(N2CCCC3(CN(Cc4cccnc4)CCO3)C2)o1.O=C(O)C(F)(F)F.O=C(O)C(F)(F)F.O=C(O)C(F)(F)F", "note": "(stereo unspecified)", "Percent Effect": -2.58}, {"smiles": "Cc1[nH]/c(=N\\C(=O)c2csc(NC3CCCC3)n2)sc1C", "Percent Effect": 101.9}, {"smiles": "O=C(NC1CC1)[C@@]12CCO[C@@H]1CCN(Cc1ccc3c(c1)OCO3)C2.O=C(O)C(F)(F)F", "Percent Effect": 3.117}, {"smiles": "O=C(O)CC(O)(CC(=O)O)C(=O)O.OC1CCCN(Cc2ccnc(-c3cccnc3)n2)C1", "note": "(stereo unspecified)", "Percent Effect": -5.175}, {"smiles": "Cn1ccnc1-c1nc(N2CCCCC2)ncc1-c1ccccc1F", "Percent Effect": -0.09407}, {"smiles": "COCC1CN(c2ccc(C)nn2)Cc2cnn(C)c21.O=C(O)C(F)(F)F.O=C(O)C(F)(F)F", "note": "(stereo unspecified)", "Percent Effect": 33.23}, {"smiles": "Cc1ccc2nc(C3CCCN3Cc3nnc(C)s3)[nH]c2c1", "note": "(stereo unspecified)", "Percent Effect": -8.638}, {"smiles": "CNCc1cc(F)ccc1Oc1ccc(Cl)cc1", "Percent Effect": -7.892}, {"smiles": "CCc1onc(C)c1C(=O)N1CCC(c2cc3ncccc3cn2)CC1", "Percent Effect": 13.11}, {"smiles": "Cc1ccccc1C(=O)N1C[C@@H]2OCCN(c3ncccn3)[C@@H]2C1.O=C(O)C(F)(F)F", "Percent Effect": -16.98}, {"smiles": "CNC(=O)CNCc1c[nH]nc1-c1cc2ccccc2o1.Cl", "Percent Effect": 4.817}, {"smiles": "COc1ccc(CN(C(=O)C2CCCO2)c2ccncc2)cc1", "note": "(stereo unspecified)", "Percent Effect": -11.42}, {"smiles": "Cc1noc(C)c1CN1CCO[C@H]2CN(Cc3cncn3C)C[C@H]21.O=C(O)C(F)(F)F.O=C(O)C(F)(F)F", "Percent Effect": -21.37}, {"smiles": "Cl.Cn1nc(C2CCCN(Cc3ccc(F)c(F)c3)C2)c2nccnc21", "note": "(stereo unspecified)", "Percent Effect": -15.39}, {"smiles": "CCCc1nc(N(C)CCc2noc(C(C)C)n2)c2cnn(C)c2n1", "Percent Effect": -6.302}, {"smiles": "CCCc1nc(N2CCCCC2)c2c(n1)c(C)nn2CC", "Percent Effect": -7.298}, {"smiles": "COc1c(CNC(c2cccc(F)c2)c2nccn2C)c(C)nn1C", "note": "(stereo unspecified)", "Percent Effect": -20.66}, {"smiles": "Cl.NC(=O)COc1ccc(CNCc2cc(F)ccc2F)cc1", "Percent Effect": -36.29}, {"smiles": "Nc1ccnc(-c2cc(NC3CCNCC3)nc3[nH]ccc23)c1", "Percent Effect": 14.8}, {"smiles": "COc1cc(N2C[C@H](C(=O)NCC3CC3)[C@@H]3CCO[C@@H]3C2)ncn1.O=C(O)C(F)(F)F", "Percent Effect": -37.92}, {"smiles": "COCCN1C[C@@H]2CN(Cc3ccc(C)s3)CCC[C@]2(C(=O)O)C1.O=C(O)C(F)(F)F.O=C(O)C(F)(F)F", "Percent Effect": -29.4}, {"smiles": "Cn1ccnc1CNc1c(F)cccc1-n1cccn1", "Percent Effect": 55.71}, {"smiles": "Cc1nc(CN2C[C@@H]3CN(C(=O)c4cccn4C)C[C@@H]3C2)cs1.O=C(O)C(F)(F)F", "Percent Effect": -44.62}, {"smiles": "Cc1cccc(CN2C[C@@H]3COC[C@]3(CNC(=O)c3ccccc3)C2)n1.O=C(O)C(F)(F)F.O=C(O)C(F)(F)F", "Percent Effect": -15.75}, {"smiles": "O=C(O)C(F)(F)F.O=C(O)C(F)(F)F.c1csc(CN2C[C@@H]3COC[C@]3(COCc3ccncc3)C2)c1", "Percent Effect": -17.61}, {"smiles": "Cc1cccc(CN2C(=O)C[C@H]3[C@@H]2CCN3Cc2ccco2)n1.O=C(O)C(F)(F)F.O=C(O)C(F)(F)F", "Percent Effect": -4.137}, {"smiles": "O=C(c1ccccn1)N1CCc2c(nc(-c3ccncc3)[nH]c2=O)C1", "Percent Effect": -10.2}]}]}
